Results on nine molecules are retold here after PubChem BioAssay (NCATS).

A short description of assay [1]: AP1 Signaling Pathway (AID 357; active = well fitted curve in either direction with a large enough effect, not every such curve was filed as active; note: % is set by controls: 0 for no effect and ±100 for the full control effect). Particulars: ME-180 AP-1-bla reporter, EGF-induced, beta-lactamase ratio, 5 h. In outline:
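AP-1-bla ME-180 cells with beta-lactamase reporter under AP-1 response element, stimulated with EC50 EGF; compounds titrated, 5 hours at 37 degrees Celsius. CCF4 read at 460/530 nm ratio; positive and negative modulators judged by AC50.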

In assay [2] the target is Cytochrome P450 1A2 (Homo sapiens) (UniProt P05177). As to the kind of experiment: p450-cyp1a2 (AID 410; calls by dose curve; note: potency is the fitted concentration of half-maximal effect). The following applies: recombinant CYP1A2, luciferin-ME demethylation, luminescence; series mostly up to 57 µM. In outline:
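O-Demethylation of luciferin 6' methyl ether by human CYP1A2 is monitored as luciferase luminescence. Substrate sits at Km (100uM); enzyme is 20nM. Values are scaled to 57 uM furafylline as maximal inhibition.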

Assay [3] in a line: NFAT Signaling Pathway (AID 444; active = well fitted curve in either direction with a large enough effect, not every such curve was filed as active;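 note: carbachol stimulus at about its EC50 of 1 µM final; % is set by controls: 0 for no effect and ±100 for the full control effect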). Particulars: Jurkat NFAT-bla M1, carbachol, beta-lactamase ratio, 5 h. In outline: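 Jurkat cells carrying an NFAT-driven β-lactamase reporter and co-transfected muscarinic M1 receptor were treated with compound plus carbachol (1 uM final, an EC50 level) for 5 h at 37 °C. CCF4 loading followed for 1 h at RT; 460/530 nm ratio gave %activity.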

Assay [4] is described as follows: Stat Signaling Pathway (AID 446; active = well fitted curve in either direction with a large enough effect, not every such curve was filed as active;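 note: ME-180 cervical cancer cells given 40 pM IL-6 alongside compound; SIE-controlled beta-lactamase reporter measured as 460/530 nm FRET emission ratio; % is set by controls: 0 for no effect and ±100 for the full control effect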). The following applies: ME-180 (cervical carcinoma) SIE beta-lactamase reporter, IL-6 stimulated, 5 h. In outline:
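Overnight-plated ME-180 cells bearing a STAT Inducible Element beta-lactamase reporter; 5 h co-exposure to compound and 40 pM IL-6; values normalized to 300 pM IL-6 and 125 nM JAK inhibitor controls.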

In assay [5] the target is Glucocorticoid receptor (Homo sapiens) (UniProt P04150). As to the kind of experiment: GR-GFP Redistribution (AID 450;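 active = compounds whose dose series gives a full or clear partial fitted curve of increased nuclear translocation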; note: potency is the fitted concentration of half-maximal effect). The following applies: U2OS GR-GFP nuclear translocation, laser cytometry, 2 h.
Glucocorticoid receptor (Homo sapiens), sequence (P04150 whole entry, looked up): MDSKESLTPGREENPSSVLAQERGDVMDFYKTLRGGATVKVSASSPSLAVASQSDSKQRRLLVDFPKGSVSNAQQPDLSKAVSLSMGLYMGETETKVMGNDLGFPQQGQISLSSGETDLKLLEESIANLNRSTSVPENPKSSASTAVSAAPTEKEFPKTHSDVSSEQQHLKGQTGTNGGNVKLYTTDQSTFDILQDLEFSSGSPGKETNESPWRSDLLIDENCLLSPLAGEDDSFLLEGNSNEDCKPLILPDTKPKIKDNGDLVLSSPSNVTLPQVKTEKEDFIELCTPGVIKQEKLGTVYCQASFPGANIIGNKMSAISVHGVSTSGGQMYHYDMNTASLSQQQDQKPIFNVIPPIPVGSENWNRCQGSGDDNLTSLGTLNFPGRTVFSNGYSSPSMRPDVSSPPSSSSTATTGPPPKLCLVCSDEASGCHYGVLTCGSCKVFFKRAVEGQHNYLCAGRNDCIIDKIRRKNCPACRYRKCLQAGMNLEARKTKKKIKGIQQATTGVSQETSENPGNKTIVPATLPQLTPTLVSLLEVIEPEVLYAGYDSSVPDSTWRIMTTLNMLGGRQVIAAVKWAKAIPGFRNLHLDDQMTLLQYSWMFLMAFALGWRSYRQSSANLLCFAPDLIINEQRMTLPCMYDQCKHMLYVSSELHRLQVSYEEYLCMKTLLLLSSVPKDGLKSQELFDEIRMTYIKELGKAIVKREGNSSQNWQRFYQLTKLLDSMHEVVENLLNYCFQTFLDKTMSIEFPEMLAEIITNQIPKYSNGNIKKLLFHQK
Assay [6] shares this target. As to the kind of experiment: GR-EFC Redistribution (AID 451; calls by dose curve; note: potency is the fitted concentration of half-maximal effect). Particulars: CHO-K1 GR-EFC translocation, beta-gal luminescence, 2 h. In outline:
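CHO-K1 cells stably expressing nuclear-localized β-gal enzyme acceptor and GR fused C-terminally to the enzyme donor fragment; ligand-driven nuclear translocation restores β-gal by complementation. Compounds titrated up to 46 uM final, 2 h at 37 °C; luminescence read.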

Assay [7] concerns the target Mitogen-activated protein kinase 10 (Mus musculus) (UniProt Q61831). In words: JNK3 AlphaScreen Assay (AID 530; active = well fitted curve in either direction with a large enough effect, not every such curve was filed as active;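 note: kinase came from lysate of stimulated human HepG2 cells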; note: potency is the fitted concentration of half-maximal effect). The following applies: JNK3 lysate, c-Jun phosphorylation; series mostly up to 57.1 µM. In outline:
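Phosphorylation of biotinylated GST-cJun(1-79) at Ser73 is measured by AlphaScreen proximity luminescence. Enzyme is JNK3 in HepG2 lysates activated with interleukin-1beta and tumor necrosis factor alpha; ATP is 10 uM final.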
In general terms: In Alpha technology, singlet oxygen from a donor bead excites a nearby acceptor bead.

Assay [8] deals with 3',5'-cyclic-AMP phosphodiesterase 4B (Homo sapiens) (UniProt Q07343). In words: qHTS Assay for Inhibitors of PDE-IV (AID 607; active = well fitted activation curve with a large enough effect in the main read-out, with a control signal flat, not every such curve was filed as active; note: % of control where 0% means no effect). The following applies: HEK293 ACTOne CNG channel cells, membrane potential fluorescence; series mostly up to 22.9 µM. The gist of the method: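 Live HEK293 cells with a modified cyclic nucleotide-gated (CNG) channel report intracellular cAMP via membrane-potential dye fluorescence (ex 535/em 590 nm). Endogenous PDE-IV was targeted. Compounds were tested at up to 22.9 uM final; RO 20-1724 100 uM served as control.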
3',5'-cyclic-AMP phosphodiesterase 4B (Homo sapiens), sequence (Q07343 whole entry, looked up): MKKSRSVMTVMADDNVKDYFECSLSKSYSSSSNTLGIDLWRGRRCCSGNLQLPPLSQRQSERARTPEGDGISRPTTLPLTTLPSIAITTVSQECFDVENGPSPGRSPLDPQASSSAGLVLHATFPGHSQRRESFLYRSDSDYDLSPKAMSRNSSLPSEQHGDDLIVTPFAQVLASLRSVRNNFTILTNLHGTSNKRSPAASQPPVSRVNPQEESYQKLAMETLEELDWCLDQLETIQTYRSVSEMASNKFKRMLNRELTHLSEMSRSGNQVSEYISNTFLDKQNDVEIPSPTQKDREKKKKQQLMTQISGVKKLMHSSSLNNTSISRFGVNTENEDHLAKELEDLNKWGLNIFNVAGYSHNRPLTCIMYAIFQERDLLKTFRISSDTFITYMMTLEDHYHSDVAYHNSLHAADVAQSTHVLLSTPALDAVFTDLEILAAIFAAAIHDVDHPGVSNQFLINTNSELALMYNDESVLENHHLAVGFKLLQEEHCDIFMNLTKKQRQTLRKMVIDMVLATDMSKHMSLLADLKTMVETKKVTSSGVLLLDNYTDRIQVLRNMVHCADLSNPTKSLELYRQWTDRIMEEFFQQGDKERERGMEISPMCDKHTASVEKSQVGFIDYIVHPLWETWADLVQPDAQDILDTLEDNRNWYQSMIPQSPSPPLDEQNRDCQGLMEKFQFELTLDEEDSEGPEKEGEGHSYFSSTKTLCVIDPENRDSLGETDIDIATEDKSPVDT
(Quantitative high-throughput screening tests each substance at several concentrations.)

For assay [9], the target named is Cytochrome P450 3A4 (Homo sapiens) (UniProt P08684). In words: qHTS Assay for Activators of Cytochrome P450 3A4 (AID 885). Note: nearly all actives have a fitted effect of over 65% in size. The following applies: recombinant CYP3A4, Luciferin-PPXE luminescence, 60 min; series mostly up to 57.1 µM. In outline: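 Using 20nM recombinant human CYP3A4 in potassium phosphate (200mM), substrate Luciferin-PPXE at 25uM, luminescent luciferin detection followed a 60-min RT NADPH reaction; data scaled to 57 uM ketoconazole.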
Cytochrome P450 3A4 (Homo sapiens), sequence (P08684 whole entry, looked up): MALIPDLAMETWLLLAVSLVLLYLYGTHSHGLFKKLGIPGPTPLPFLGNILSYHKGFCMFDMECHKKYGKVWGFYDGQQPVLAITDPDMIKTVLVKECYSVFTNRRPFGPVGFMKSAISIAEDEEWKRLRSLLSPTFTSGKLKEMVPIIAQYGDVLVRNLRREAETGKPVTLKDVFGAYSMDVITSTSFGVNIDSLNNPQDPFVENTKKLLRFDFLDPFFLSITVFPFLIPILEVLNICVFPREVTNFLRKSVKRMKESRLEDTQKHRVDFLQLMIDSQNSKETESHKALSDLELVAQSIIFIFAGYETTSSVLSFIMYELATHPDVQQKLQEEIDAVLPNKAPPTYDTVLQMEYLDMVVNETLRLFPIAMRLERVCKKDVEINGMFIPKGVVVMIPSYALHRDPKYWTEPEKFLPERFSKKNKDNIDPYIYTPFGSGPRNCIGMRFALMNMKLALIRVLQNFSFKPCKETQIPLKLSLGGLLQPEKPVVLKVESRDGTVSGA

Assay [10] deals with Cytochrome P450 2C19 (Homo sapiens) (UniProt P33261). As to the kind of experiment: qHTS Assay for Inhibitors and Substrates of Cytochrome P450 2C19 (AID 899). Note: nearly all actives have a fitted effect of over 60% in size. Note: potency is the fitted concentration of half-maximal effect. Particulars: recombinant CYP2C19, luciferin-H EGE luminescence; series mostly up to 57.1 µM. The gist of the method: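 NADPH-dependent conversion of Luciferin-H EGE (10uM, at KM) by 5nM enzyme in 50mM KPO4, 60 min at 37C following 10 min compound preincubation. Stopped with luciferin detection buffer; luminescence read after 20 min.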
Cytochrome P450 2C19 (Homo sapiens), sequence (P33261 whole entry, looked up): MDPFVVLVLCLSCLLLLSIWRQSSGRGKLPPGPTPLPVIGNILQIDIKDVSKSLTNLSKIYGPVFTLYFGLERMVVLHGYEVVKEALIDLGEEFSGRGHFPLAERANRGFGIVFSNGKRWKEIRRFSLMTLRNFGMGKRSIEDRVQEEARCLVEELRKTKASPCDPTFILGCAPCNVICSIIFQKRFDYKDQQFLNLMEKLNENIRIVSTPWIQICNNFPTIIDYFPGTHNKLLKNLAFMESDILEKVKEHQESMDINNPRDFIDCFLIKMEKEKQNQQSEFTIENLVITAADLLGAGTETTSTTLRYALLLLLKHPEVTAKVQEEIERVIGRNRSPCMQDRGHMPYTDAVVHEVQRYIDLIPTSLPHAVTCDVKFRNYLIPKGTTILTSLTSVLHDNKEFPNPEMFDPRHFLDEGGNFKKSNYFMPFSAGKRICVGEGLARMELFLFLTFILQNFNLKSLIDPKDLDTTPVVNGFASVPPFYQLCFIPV

In assay [11] the target is DNA dC->dU-editing enzyme APOBEC-3G (Homo sapiens) (UniProt Q9HC16). In words: qHTS for inhibitors of Vif-A3G interactions: Validation (AID 588379). Note: 0% is about no effect. The following applies: Vif-A3G protein interaction assay; series mostly up to 46.1 µM. In outline:
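Yellow fluorescence (Ex 488, Em 500-530) of Vif-coexpressing HeLa A3G-eYFP cells, scanned by Acumen cytometer, reports blocked A3G degradation. Cells plated at 700/well overnight at 37 deg C before compound addition, then a further overnight compound incubation at 37 deg C.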

The subject of assay [12] is Zika virus NS2B-NS3 protease. In words: Primary screen GU AMC qHTS for Zika virus inhibitors (AID 1347154).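 Note: 0% = no-inhibitor control and -100% = no-enzyme control; nearly all actives have a fitted effect of over 70% in size.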 The following applies: Zika NS2B-NS3 unlinked protease, AMC fluorogenic substrate; series mostly up to 54.1 µM. In outline: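 Unlinked Zika NS2B hydrophilic domain/NS3 protease domain noncovalent complex (25 nM final) in 10 mM Tris-HCl pH 8.0, 0.01% Tween 20, with AMC peptide substrate. Fluorescence (ex 340, em 450 nm) change over 15 min, room temperature; percent inhibition fitted to 4-parameter Hill equation.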

Assay [13] in a line: Primary qHTS for small molecule stabilizers of the endoplasmic reticulum resident proteome: Secreted ER Calcium Modulated Protein (SERCaMP) assay (AID 1508630). Note: % is set by controls: 0 for no effect and ±100 for the full control effect. Particulars: SH-SY5Y GLuc-SERCaMP (Gaussia luciferase released on ER calcium loss) secretion, thapsigargin, luminescence; series mostly up to 38.4 µM. The gist of the method: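 The SH-SY5Y reporter protocol was run at 3 concentrations up to 38.3 uM (primary) or 11 concentrations (follow-up): 16 h compound, 100 nM thapsigargin for 4 h, then extracellular luciferase luminescence.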

The nature of assay [14]: qHTS Assay for Lipid Storage Modulators (AID 1519; calls by dose curve). The following applies: Drosophila S3 cells, BODIPY lipid droplet/cell ratio, laser cytometry, cells loaded with oleic acid; for activity change, negative = inhibition: at 57.5 µM (top of the series). In outline: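 Cells seeded at 5,000 per well were treated with compounds over a concentration series and loaded with oleic acid (400 uM, as added). Lipid droplet fluorescence (488 nm excitation, 500-530 nm channel) was read by laser-scanning cytometry and normalized to 20 uM Triacsin C.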

The target in assay [15] is Ubiquitin carboxyl-terminal hydrolase 1 (Homo sapiens) (UniProt O94782). In words: Inhibitors of USP1/UAF1: Pilot qHTS (AID 504865). Note: nearly all actives have a fitted effect of over 35% in size. Note: potency is the fitted concentration of half-maximal effect. The following applies: purified USP1/UAF1, Ub-rhodamine cleavage fluorescence; series mostly up to 114 µM. In outline: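 In 50mM HEPES pH 7.8 containing 0.5mM EDTA, 1mM TCEP, 0.1 mg/ml BSA and 0.01% Tween-20, 1nM USP1/UAF1 is exposed to compound for 15 min, then Ub-Rho (150nM final) is added and fluorescence is read over time.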
Ubiquitin carboxyl-terminal hydrolase 1 (Homo sapiens), sequence (O94782 whole entry, looked up): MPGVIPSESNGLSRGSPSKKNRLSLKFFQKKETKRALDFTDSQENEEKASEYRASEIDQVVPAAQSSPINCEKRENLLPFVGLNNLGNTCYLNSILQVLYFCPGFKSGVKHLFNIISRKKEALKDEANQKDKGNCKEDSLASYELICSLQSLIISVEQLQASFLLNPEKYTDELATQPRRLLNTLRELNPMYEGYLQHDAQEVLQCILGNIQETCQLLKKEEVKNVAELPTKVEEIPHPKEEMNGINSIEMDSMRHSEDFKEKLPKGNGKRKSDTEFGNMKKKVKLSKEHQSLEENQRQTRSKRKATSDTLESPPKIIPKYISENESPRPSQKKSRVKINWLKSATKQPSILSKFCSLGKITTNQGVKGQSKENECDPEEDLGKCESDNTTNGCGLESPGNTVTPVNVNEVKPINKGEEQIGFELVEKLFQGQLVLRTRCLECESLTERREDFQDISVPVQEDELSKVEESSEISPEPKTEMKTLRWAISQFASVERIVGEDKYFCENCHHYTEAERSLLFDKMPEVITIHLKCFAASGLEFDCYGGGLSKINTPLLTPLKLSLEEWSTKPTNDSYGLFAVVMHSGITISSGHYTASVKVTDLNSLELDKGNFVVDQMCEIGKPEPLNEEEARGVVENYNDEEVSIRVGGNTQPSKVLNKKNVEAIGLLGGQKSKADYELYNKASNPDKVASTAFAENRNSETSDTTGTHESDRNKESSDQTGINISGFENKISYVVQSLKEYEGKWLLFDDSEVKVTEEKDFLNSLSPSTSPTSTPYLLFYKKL

Assay [16] addresses Guanine nucleotide-binding protein G(i) subunit alpha-1 (Homo sapiens) (UniProt P63096). In words: qHTS Assay for Inhibitors of RGS12 GoLoco Motif Activity (Green Fluorophore) (AID 879).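 Note: 0% = labeled peptide with Gαi1 and full inhibition = labeled peptide alone without protein; negative values mean loss of peptide binding seen as reduced polarization.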 The following applies: Galphai1/FITC-RGS12 GoLoco peptide, fluorescence polarization; series mostly up to 57.1 µM. In outline: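 A drop in FITC polarization marked displacement of the FITC-tagged RGS12 GoLoco peptide (10 nM) from Gαi1 (50 nM). Compounds were incubated 10 min at room temperature in Tris pH 7.5 buffer containing 150 mM NaCl, 0.1 mM GDP and 0.05% NP40; unlabeled peptide titration served as control.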

The target of assay [17] is Pyruvate kinase (Leishmania mexicana) (UniProt Q27686). In words: qHTS Validation Assay for Inhibitors of Leishmania Mexicana Pyruvate Kinase (AID 945).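 Note: 0% = DMSO only neutral control wells.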 The following applies: purified L. mexicana pyruvate kinase, enzyme activity, E451W mutant enzyme; series mostly up to 57.5 µM. The gist of the method:
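Read-out: luminescence from PKLight stop/detection reagent, data normalized to DMSO. Reaction: 0.2 nM E451W LmPYK, 0.5 mM PEP, 0.1 mM ADP, pH 7.2, 1 h room temperature.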

Assay [18] has as its target Alpha-galactosidase A (Homo sapiens) (UniProt P06280). As to the kind of experiment: Counterscreen for Glucocerebrosidase Inhibitors: qHTS Assay for Human alpha-Galactosidase at pH 4.5 (AID 992). Note: 0% is about no effect. The following applies: purified enzyme, fluorogenic substrate; series mostly up to 76.9 µM. In outline: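 Each compound is preincubated briefly with 2 nM enzyme before substrate addition (80 uM); plates then sit 20 min at ambient temperature, are quenched with 1M NaOH/1M glycine, and read fluorometrically.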
(A counterscreen serves to expose hits that act by an unwanted route or on another target.)

Assay [19] addresses alpha-glucosidase (Oryza sativa, rice) (UniProt Q653V4). As to the kind of experiment: Counterscreen for Glucocerebrosidase Inhibitors: qHTS Assay for Rice alpha-Glucosidase at pH 5.0 (AID 997).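 Note: 0% = full activity with enzyme and -100% = basal without enzyme.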 Particulars: rice alpha-glucosidase enzyme activity; series mostly up to 76.9 µM. The gist of the method: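 Endpoint fluorogenic assay at pH 5.0: compounds (0.7 nM to 77 uM) titrated against 4 nM rice enzyme and 400 uM 4-MU-alpha-glucoside for 20 min at room temperature; NaOH/glycine stop, read ex 365/em 440 nm, Hill-fitted AC50.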

Where [20] appears, read: measured here: cell count channel max response.
Where [21] appears, read: measured here: lipid channel max response.

Several values for one entry are separate records, joined by “and”; a condition that tells them apart may be missing. Equal entries are not always repeated. Records with an inconclusive call do not appear. Activity calls are given as the source filed them. Unless noted, calls come from the whole dose curve; as a rule, active = well fitted curve in the direction sought with a large enough effect; inconclusive = small, poorly fitted or top-dose-only effect, or another doubt; inactive = no such curve, though single readings can be large; an effect the other way counts as inactive or inconclusive. Where only a bound is given, the exact number is not on record here.

Cytochrome P450 1A2 (Homo sapiens), sequence (P05177 whole entry, looked up): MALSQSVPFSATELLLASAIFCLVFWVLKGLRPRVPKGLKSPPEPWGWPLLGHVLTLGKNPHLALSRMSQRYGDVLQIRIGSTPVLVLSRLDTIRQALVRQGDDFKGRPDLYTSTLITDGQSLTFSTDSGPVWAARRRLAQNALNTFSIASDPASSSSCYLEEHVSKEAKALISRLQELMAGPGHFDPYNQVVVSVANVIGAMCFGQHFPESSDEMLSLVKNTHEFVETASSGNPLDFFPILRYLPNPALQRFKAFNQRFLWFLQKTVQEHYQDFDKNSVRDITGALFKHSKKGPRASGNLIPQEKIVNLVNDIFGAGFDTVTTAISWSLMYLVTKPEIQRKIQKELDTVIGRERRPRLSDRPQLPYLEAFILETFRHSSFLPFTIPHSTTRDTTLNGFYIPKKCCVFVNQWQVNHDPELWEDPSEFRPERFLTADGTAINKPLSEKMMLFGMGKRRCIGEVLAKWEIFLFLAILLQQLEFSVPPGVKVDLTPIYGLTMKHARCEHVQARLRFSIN
DNA dC->dU-editing enzyme APOBEC-3G (Homo sapiens), sequence (Q9HC16 whole entry, looked up): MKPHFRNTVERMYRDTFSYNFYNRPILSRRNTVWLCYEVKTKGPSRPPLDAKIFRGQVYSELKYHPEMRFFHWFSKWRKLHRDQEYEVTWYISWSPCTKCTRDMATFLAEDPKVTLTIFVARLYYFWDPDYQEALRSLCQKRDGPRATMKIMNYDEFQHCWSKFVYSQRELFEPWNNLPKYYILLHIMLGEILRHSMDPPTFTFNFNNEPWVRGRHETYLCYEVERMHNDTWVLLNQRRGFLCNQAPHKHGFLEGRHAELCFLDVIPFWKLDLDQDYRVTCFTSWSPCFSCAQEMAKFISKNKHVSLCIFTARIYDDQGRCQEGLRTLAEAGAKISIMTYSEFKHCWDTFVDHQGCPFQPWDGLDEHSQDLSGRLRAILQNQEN
Pyruvate kinase (Leishmania mexicana), sequence (Q27686 2-499 E452W): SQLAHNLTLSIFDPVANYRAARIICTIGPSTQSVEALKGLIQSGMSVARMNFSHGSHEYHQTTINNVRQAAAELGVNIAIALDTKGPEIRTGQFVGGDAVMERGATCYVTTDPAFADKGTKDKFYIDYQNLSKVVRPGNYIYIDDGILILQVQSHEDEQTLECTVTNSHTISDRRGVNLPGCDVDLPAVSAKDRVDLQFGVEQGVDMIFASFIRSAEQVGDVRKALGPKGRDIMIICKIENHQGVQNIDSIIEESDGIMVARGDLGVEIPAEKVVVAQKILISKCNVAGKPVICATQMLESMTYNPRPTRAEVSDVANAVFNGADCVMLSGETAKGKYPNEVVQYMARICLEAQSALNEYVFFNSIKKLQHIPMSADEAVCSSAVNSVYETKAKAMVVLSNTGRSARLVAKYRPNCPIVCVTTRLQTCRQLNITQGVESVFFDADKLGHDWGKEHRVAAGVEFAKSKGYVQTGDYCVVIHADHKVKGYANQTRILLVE

Take `COc1cc(CNC(=O)CCCC/C=C\C(C)C)ccc1O`: the activity change, negative = inhibition is 7.68% (inactive) in assay [1] (at 17.2 µM (top of the series)) and -1.65% (inactive) in assay [3] (at 17.2 µM (top of the series)). In addition, the Potency was 1.58 µM (active) and 2 µM (active) and 3.16 µM (active) in assay [2]; > 20.6 µM (inactive) and > 46 µM (inactive) in assay [5]; > 20.6 µM (inactive) and > 46 µM (inactive) in assay [6]; 7.94 µM (active) and 6.31 µM (active) in [10]. In addition, the activity, negative = inhibition in [4] (at 17.2 µM (top of the series)) is -15.5% (inactive). Besides, the Potency result in assay [7], in assay [8], in [9], in [11], in assay [12] and in [13] was “inactive” in each case.
Regarding `C=CC1=C(C)C2=NC1=CC1=NC(=CC3=NC(=CC4=NC(=C2)C(C)=C4CCC(=O)O)C(CCC(=O)O)=C3C)C(C=C)=C1C.[Zn]`, the Potency in [7] is 0.794 µM [activator] (active); in assay [15], 44.7 µM (active). Also, the Potency entry in assay [8], in [10], in [11], in [12] and in assay [13] was “inactive” in each case. Also, the activity change, negative = inhibition in assay [14] was -3.5% (inactive). For the same molecule, the max response in [14] (setting [20]) was -8.49%; in assay [14] (setting [21]), -12%.
For `c1ccc(-c2[nH]ncc2-c2ccnc3ccccc23)nc1`, the Potency result in [12] and in [13] was “inactive” in each case.
In the case of `CC(=O)O[C@H]1C[C@H]2CC[C@@H]3[C@H]4C[C@@H]([N+]5(C)CCCCC5)[C@@H](OC(C)=O)[C@]4(C)CC[C@@H]3[C@@]2(C)C[C@@H]1[N+]1(C)CCCCC1`, in [5], the Potency is > 46 µM (inactive). Also, the Potency entry in assay [7], in [8], in assay [11], in assay [12] and in [13] was “inactive” in each case. The activity change, negative = inhibition in [14] is -5.08% (inactive). For the same molecule, the values for the max response in assay [14] (setting [20]) and in assay [14] (setting [21]) were -19.7% and -24.4%, respectively.
For the molecule `NC1(C(=O)O)C[C@@H](C(=O)O)[C@H](C(=O)O)C1`, the Potency in assay [5] is > 46 µM (inactive); in assay [10] it was 7.94 µM (active). In addition, the Potency result in assay [7], in assay [8], in [15], in assay [11], in assay [12] and in [13] was “inactive” throughout. In addition, the activity change, negative = inhibition in assay [14] was 7.04% (inactive) and 6.44% (inactive). Moreover, the max response in assay [14] (setting [20]) is 8.99% and 4.7%; in assay [14] (setting [21]) it was 18.3% and 11.3%.
In the case of `N[C@]1(C(=O)O)CCc2cc(P(=O)(O)O)ccc21`, the Potency in assay [5] and in [6] was > 46 µM (inactive) in each case. The Potency result in [7], in assay [8], in [11], in [12] and in assay [13] was “inactive” each time. The activity change, negative = inhibition in assay [14] is -2.38% (inactive). The max response in assay [14] (setting [20]) is -7.84%; in assay [14] (setting [21]), -8.48%.
Consider `Cc1nccn1CC1CCC2C(C1=O)c1ccccc1N2C` (stereo unspecified), for which the Potency result in assay [12] and in [13] was “inactive” throughout.
With `CCN(CC)CC1CCN(c2ncc3ncnc(Nc4ccc(F)c(Cl)c4)c3n2)CC1`, the Potency entry in assay [12] and in assay [13] was “inactive” throughout.
Regarding `CCOC(=O)C1=C(C)NC(C)=C(C(=O)OC)[C@H]1c1cccc([N+](=O)[O-])c1`, the activity change, negative = inhibition is -24.5% (inactive) in [1] (at 38 µM (top of the series)) and -17% (inactive) in assay [3] (at 38 µM (top of the series)). For the same molecule, the Potency in [2] was 15.8 µM (active); in assay [10] it was 1.26 µM (active) and 251 nM (active). Besides, in [4] (at 38 µM (top of the series)), the activity, negative = inhibition is 17.9% (inactive). The result in assay [16], in assay [18] and in [19] was inactive. The Potency result in [17], in [11], in assay [12] and in assay [13] was “inactive” each time.
